The whole screen tested about 16,000 compounds, of which about 2,600 (16%) were called active. About 20% were inconclusive and are not listed. Only a sample is shown. A number with no mark means an inactive call. Calls follow the shape of the dose curve; as a rule, active = well fitted curve in the direction sought with a large enough effect; inconclusive = small, poorly fitted or top-dose-only effect, or effect the other way; inactive = no such curve, though single readings can be large or run the other way.
Target: Cytochrome P450 2D6 (Homo sapiens) (UniProt P10635)
Sequence (P10635 whole entry, looked up): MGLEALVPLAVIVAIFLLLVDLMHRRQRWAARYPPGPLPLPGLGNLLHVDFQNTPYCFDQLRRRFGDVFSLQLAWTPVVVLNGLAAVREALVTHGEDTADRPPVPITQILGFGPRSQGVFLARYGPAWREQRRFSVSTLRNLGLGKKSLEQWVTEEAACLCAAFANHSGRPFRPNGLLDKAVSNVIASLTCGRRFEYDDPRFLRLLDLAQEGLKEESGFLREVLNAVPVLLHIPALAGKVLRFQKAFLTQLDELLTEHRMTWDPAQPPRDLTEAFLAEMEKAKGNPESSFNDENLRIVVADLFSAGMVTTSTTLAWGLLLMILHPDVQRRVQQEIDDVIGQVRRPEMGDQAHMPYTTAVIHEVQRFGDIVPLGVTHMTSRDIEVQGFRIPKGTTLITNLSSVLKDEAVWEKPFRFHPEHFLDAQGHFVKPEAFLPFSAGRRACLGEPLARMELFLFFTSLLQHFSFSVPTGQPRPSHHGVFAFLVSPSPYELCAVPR
Experiment: Cytochrome panel assay with activity outcomes
Details: recombinant CYP, pro-luciferin dealkylation, luminescence, p450-cyp2d6; series mostly up to 57.1 µM; activity, negative = inhibition: at the top concentration
% is scaled to controls: 0 for no effect and ±100 for the full control effect.

| SMILES | activity, negative = inhibition | AC50 |
| --- | --- | --- |
| N#[N+]c1ccc(Nc2ccccc2)cc1 | 7.95% [at 11.4 µM] | – |
| CCC(CC)C(=O)c1c[nH]c(C(=O)NCCc2ccccn2)c1 | 4.03% | – |
| Cn1c(-c2ccc3c(c2)OCO3)cnc1NCc1ccccc1 | – | 0.794 µM (active) |
| Cc1ccccc1OCCNC(=S)Nc1ccccc1 | -6.27% | – |
| O=C(c1ccco1)N1CCC[C@@]2(CCN(C(c3ccccc3)c3ccccc3)C2)C1 | – | 3.16 µM (active) |
| CCCC/C=C/C(NC(=O)c1cccs1)c1ccccc1 (centres undefined) | 1.02% | – |
| COc1ccc(C(=O)NCS(=O)(=O)c2ccc(C)cc2)cc1 | -15.2% | – |
| CS(=O)(=O)Nc1cccc(-c2nc(NCc3cccnc3)c3ccccc3n2)c1 | – | 20 µM (active) |
| COCCNC(=O)COc1ccc(Oc2ccccc2)cc1 | -5.65% | – |
| CC(=O)Nc1ccc(NC(=O)C2CCN(S(=O)(=O)c3cccc4nonc34)CC2)cc1 | -5.83% | – |
| Clc1ccccc1CSc1nnc(/C=C/c2ccccc2)o1 | -13.5% | – |
| Cc1ccc(S(=O)(=O)c2cc(N3CCOCC3)nc(-c3ccccc3)n2)cc1 | -14% | – |
| COCC(=O)N1CCC2(CC1)CCN(C(=O)Nc1cccc(F)c1)CC2 | 3.22% | – |
| CCNS(=O)(=O)c1ccc(NS(C)(=O)=O)cc1 | -5.1% | – |
| CC1=CC(=O)c2ccccc2C1=O | – | 7.94 µM (active) |
| CCOc1ccc(/C(O)=C2\C(=O)C(=O)N(CCOCCO)C2c2ccccc2OC)cc1 (centres undefined) | -1.52% | – |
| CCOC(=O)c1c(C)oc2c1cc(O)c1ccccc12 | -3.41% | – |

| SMILES | activity, negative = inhibition | AC50 |
| --- | --- | --- |
| Cc1ccc(C)n1NC(=O)c1ccccc1 | -10.9% | – |
| CC(C)(C)N(NC(=O)Nc1ccccc1)C(=O)c1ccccc1Cl | 16.3% | – |
| Cc1ccc2nc(CC(=O)c3ccc4ccccc4c3)c(=O)[nH]c2c1 | -4.59% [at 11.4 µM] | – |
| N[C@H](C(=O)O)[C@@H](O)c1cnc[nH]1 | 10.8% [at 11.4 µM] | – |
| COc1cc(C2C(C#N)=C(N)OC3=C2C(=O)CCC3)c([N+](=O)[O-])cc1OC (centres undefined) | -13.7% | – |
| O=C(COc1ccccc1C(=O)N/N=C\c1ccc(O)c(O)c1)N/N=C/c1ccc(O)c(O)c1 | -6.7% | – |
| C/C(=N\N=C1\NC(=O)CC(C(=O)O)S1)c1cccs1 (centres undefined) | -14.7% | – |
| O=S(=O)(c1ccc(Cl)cc1)c1cnc(-c2cccnc2)nc1-c1ccccc1 | -0.701% | – |
| c1ccc(Cn2c(CN3CCCC3)nc3ccccc32)cc1 | – | 8.91 µM (active) |
| CSc1nc(-c2ccc(C)cc2)[nH]c1S(=O)(=O)c1ccccc1 | -14.3% | – |
| CSC1=N/C(=C\c2ccc(Br)o2)C(=O)S1 | 1.51% | – |
| CNC(=O)NC(=S)NC(=O)c1ccc(OC)cc1 | -4.2% | – |
| CN(Cc1ccco1)c1nc(-c2ccoc2)nc2ccccc12 | – | 15.8 µM (active) |
| COC(=O)[C@@]1(Cc2ccc(OC)cc2)[C@H]2c3cc(C(=O)N4CCCC4)n(CCn4cc([N+](=O)[O-])nc4C)c3C[C@H]2CN1C(=O)c1ccccc1 | -0.835% | – |
| O=C(OCc1ccccc1)/C(=C/c1ccc(Cl)cc1)NC(=O)c1ccccc1Cl | 3.78% | – |
| COc1cc(-c2nnc(-c3ccc(N4CCOCC4)cc3)o2)cc(OC)c1OC | -3.51% | – |
| COc1cccc([C@H]2Oc3ccc(OC)cc3/C(=N\O[C@@H]3O[C@H](COC(C)=O)[C@H](OC(C)=O)[C@H](OC(C)=O)[C@H]3OC(C)=O)[C@@H]2O)c1 | – | 3.16 µM (active) |

Reference: PubChem BioAssay AID1851 (National Center for Advancing Translational Sciences (NCATS), 2009)
